An excerpt weighted towards active compounds, which were near 2.9% of everything screened.
EPAC2 ant val: human EPAC2 antagonism, validation; Q8WZA2; EPAC2 Rap1B BODIPY-GDP exchange, fluorescence; Potency, µM (series often up to 112 µM), for inactives: at the top dose activity, negative = inhibition, usual class: inhibitors; actives 1.7% (n = 16,000); AID 1645886;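 note: 100% = activation by cAMP agonist control; nearly all actives have a fitted effect of over 40% in size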
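Normalized against a 6.5 mM cAMP agonist control, compounds were tested on 100 nM EPAC2 exchanging Rap1B-bound BODIPY-GDP (250 nM) for 50 uM GDP. Fluorescence drop (ex 480, em 540 nm) was tracked at room temperature over 30 min at 5-min intervals.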
EPAC1 agonist: human EPAC1 agonism, validation; actives 1% (n = 16,000); EPAC1 Rap1b BODIPY-GDP exchange, fluorescence; Potency, µM, inactives show max response, positive = active, most hits filed as activators; note: nearly all actives have a fitted effect of over 70% in size
Target sequence (O95398 whole entry, looked up): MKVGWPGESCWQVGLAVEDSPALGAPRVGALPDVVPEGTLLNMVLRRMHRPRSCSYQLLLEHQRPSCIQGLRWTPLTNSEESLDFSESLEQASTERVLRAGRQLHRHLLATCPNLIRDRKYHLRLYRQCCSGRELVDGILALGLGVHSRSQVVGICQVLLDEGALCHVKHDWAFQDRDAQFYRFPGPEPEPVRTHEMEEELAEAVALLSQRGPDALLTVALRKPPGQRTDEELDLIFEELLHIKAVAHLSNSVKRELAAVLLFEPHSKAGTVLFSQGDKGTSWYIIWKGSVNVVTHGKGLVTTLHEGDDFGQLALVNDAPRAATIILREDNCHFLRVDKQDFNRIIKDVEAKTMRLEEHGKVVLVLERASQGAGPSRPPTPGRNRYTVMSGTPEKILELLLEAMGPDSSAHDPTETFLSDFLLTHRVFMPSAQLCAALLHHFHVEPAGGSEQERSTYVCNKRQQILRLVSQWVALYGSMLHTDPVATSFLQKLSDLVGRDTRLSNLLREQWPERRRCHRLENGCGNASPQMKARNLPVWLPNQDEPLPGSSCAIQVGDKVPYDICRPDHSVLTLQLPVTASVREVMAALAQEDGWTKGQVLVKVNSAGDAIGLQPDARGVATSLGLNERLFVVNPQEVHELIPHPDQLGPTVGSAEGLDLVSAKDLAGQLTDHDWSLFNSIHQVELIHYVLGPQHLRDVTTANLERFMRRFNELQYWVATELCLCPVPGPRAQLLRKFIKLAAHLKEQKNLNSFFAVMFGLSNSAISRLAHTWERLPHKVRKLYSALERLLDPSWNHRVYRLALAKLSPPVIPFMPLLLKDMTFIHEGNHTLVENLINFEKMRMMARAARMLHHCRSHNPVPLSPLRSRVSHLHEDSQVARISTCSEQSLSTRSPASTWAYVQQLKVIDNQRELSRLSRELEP
* = called active by the depositor; u = inconclusive; ! = not active in a repeat; [ ] = dose if it differs, or a comment. Calls come from the whole dose curve; as a rule, active = well fitted curve in the direction sought with a large enough effect; inconclusive = small, poorly fitted or top-dose-only effect, or another doubt; inactive = no such curve, though single readings can be large; an effect the other way counts as inactive or inconclusive. Unless noted, % is set by controls: 0 for no effect and ±100 for the full control effect; potency is the fitted concentration of half-maximal effect.

SMILES	EPAC2 ant val	EPAC1 agonist
Cc1noc(C)c1-c1nc(N(C)Cc2ccco2)c2ccccc2n1	20µM*	u
Cc1nc2sccn2c1CN1CCOc2ccc(CN3CCN(c4ccc(F)cc4)CC3)cc2C1	u	-3.4%
O=C1CCCCN1CCC(=O)N1CCOc2ccc(C(O)C3CCCCC3)cc2C1 (centres undefined)	u	-27.1%
C[C@H]1C[C@H]2[C@@H]3CCC4=CC(=O)C=C[C@]4(C)[C@@]3(F)[C@@H](O)C[C@]2(C)[C@@]1(O)C(=O)CCl	u	-39.1%
N#CCCn1c(=O)c(-c2ccccc2)nc2cnc(Nc3ccccc3)nc21	-19.4%	22.5%
CC[C@@]1(O)C(=O)OCc2c1cc1n(c2=O)Cc2cc3c(CN(C)C)c(O)ccc3nc2-1	86.7%	112µM*
Cc1cc(-c2ccc(N=Nc3c(S(=O)(=O)O)cc4cc(S(=O)(=O)O)cc(N)c4c3O)c(C)c2)ccc1N=Nc1c(S(=O)(=O)O)cc2cc(S(=O)(=O)O)cc(N)c2c1O	50.1µM*	-31.0%
COc1ccc(C(C)N(C)Cc2nc(N3CCN(C(=O)c4ccco4)CC3)c3ccccc3n2)cc1 (centres undefined)	-24.9%	8.4%
COc1ccc(C(=O)NCC2Cc3cccc(-c4cncnc4)c3O2)c(OC)c1OC (centres undefined)	-18.0%	-6.9%
COC(=O)C1=C(C)NC(C)=C([N+](=O)[O-])C1c1ccccc1C(F)(F)F (centres undefined)	39.8µM*!	2.0%
CCCCCCCCCCCCCCCC[n+]1ccc(/C=C/c2c(C)[nH]c3ccccc23)cc1	u	-44.6%
CCOC(=O)C1=C(C)NC(C)=C(C(=O)OC)[C@H]1c1cccc([N+](=O)[O-])c1	17.8µM*	14.7%
COc1ccc(CNC(=O)C[C@H]2C(=O)N(Cc3ccc(OC)cc3)C[C@@H]2Cc2ccccc2)cc1	u	2.1%
COc1ccc(/C=C/C(=O)c2ccc(O)cc2O)cc1	-18.4%	16.7%
COc1cccc(Nc2ncc3ncc(=O)n(Cc4cccs4)c3n2)c1	-13.6%	112µM*
O=c1cnc2cnc(Oc3cccc(Cl)c3)nc2n1Cc1ccc(F)cc1	10µM*	8.1%
C=C[C@@](C)(O)CC[C@@H]1[C@@]2(C)CCCC(C)(C)[C@@H]2CC[C@@]1(C)O	u	-26.9%
COc1cc([C@@H]2c3cc4c(cc3[C@@H](O[C@@H]3O[C@@H]5CO[C@@H](C)O[C@@H]5[C@H](O)[C@@H]3O)[C@H]3COC(=O)[C@H]23)OCO4)cc(OC)c1O	-10.5%[29.6 µM]	-3.8%
O=S(=O)(O)c1ccc2c(N=Nc3ccc(S(=O)(=O)O)c4ccccc34)c(O)c(S(=O)(=O)O)cc2c1	50.1µM*	-62.8%
COc1cccc(Nc2ncc3nc(-c4cccs4)c(=O)n(CCC#N)c3n2)c1	3.4%	u
Brc1c(Br)c(Br)c2n[nH]nc2c1Br	39.8µM*	-24.7%
CCCCCCCCCCCCCCCC(=O)O[C@@H]1CC(C)=C(/C=C/C(C)=C/C=C/C(C)=C/C=C/C=C(C)/C=C/C=C(C)/C=C/C2=C(C)C[C@@H](OC(=O)CCCCCCCCCCCCCCC)CC2(C)C)C(C)(C)C1	-15.8%	-54.6%
O=C1N[C@@H](Cc2c[nH]c3ccccc23)C(=O)N[C@H]1Cc1c[nH]c2ccccc12	-1.5%	3.7%
COC(=O)C1=C(C)NC(C)=C(C(=O)OCCCN2CCC(c3ccccc3)(c3ccccc3)CC2)[C@H]1c1cccc([N+](=O)[O-])c1	u	13.1%
O=c1cnc2cnc(Oc3ccccc3)nc2n1Cc1cccs1	12.6µM*	9.8%
SMILES	EPAC2 ant val	EPAC1 agonist
c1cncc(CNc2ccnc(-c3cccnc3)n2)c1	5.9%	20.1%
CN1[C@@H]2CC[C@H]1CC(NC(=O)n1c(=O)[nH]c3ccccc31)C2 (some centres undefined)	22.5%	3.5%
CC1=C(C(=O)OC(C)C)[C@@H](c2cccc3nonc23)C([N+](=O)[O-])=C(C)N1	-50.8%	-1.4%
C#C[C@]1(O)CC[C@H]2[C@@H]3CCc4cc(O)ccc4[C@H]3CC[C@@]21C	-19.6%	-37.3%
C[N+]1(C)[C@@H]2CC(OC(=O)[C@H](CO)c3ccccc3)C[C@H]1[C@H]1O[C@@H]12 (some centres undefined)	-40.0%	0.8%
O=C(NNCNNC(=O)c1ccncc1)c1ccncc1	8.9%	6.6%
CC(=O)OC1c2c(ccc3ccc(=O)oc23)OC(C)(C)C1OC(=O)CC(C)C (centres undefined)	39.8µM*	-113.4%
COc1ccccc1-c1nc(NCc2cccnc2)c2ccccc2n1	-13.5%	-20.6%
Cc1occc1C(=O)Nc1cccc(-c2nc(CNC(=O)c3cccc(C#CC(C)(C)O)c3)c(C)o2)c1	-18.1%	-4.6%
CC(CN1c2ccccc2Sc2ccc(S(=O)(=O)N(C)C)cc21)N(C)C (centres undefined)	9.8%	-53.7%
CCN(CC)C(=O)c1cc(S(=O)(=O)Cc2ccccc2)c(N2CCC(c3ccccc3)CC2)cc1N(CC)CCN(C)C	-14.6%	-38.2%
O=C(O)c1cc(O)c2c(c1)[C@H]([C@H]1c3cc(C(=O)O)cc(O)c3C(=O)c3c(O[C@@H]4O[C@H](CO)[C@@H](O)[C@H](O)[C@H]4O)cccc31)c1cccc(O[C@@H]3O[C@H](CO)[C@@H](O)[C@H](O)[C@H]3O)c1C2=O	79.4µM*	u
Cc1nc2cnc(Oc3ccccc3)nc2n(Cc2cccs2)c1=O	u	24.5%
Cc1cccc(C)c1Nc1ncccc1C(=O)O	-1.9%	-9.6%
CN(C)c1ncc2nc(CCc3ccccc3)c(=O)n(Cc3cccs3)c2n1	10.7%	112µM*
COC(=O)[C@H]1[C@H]2C[C@@H]3c4[nH]c5cc(OC)ccc5c4CCN3C[C@H]2C[C@H](OC)[C@@H]1OC	20.3%	3.2%
OCC1OC(Oc2cccc3cccnc23)C(O)C(O)C1O (centres undefined)	-6.9%	1.1%
O=c1c(-c2cc(F)cc(F)c2)nc2cnc(N3CCNCC3)nc2n1Cc1cccs1	44.7µM*	u
COc1ccc(-n2c(=O)c(-c3cccs3)nc3cnc(N4CCOCC4)nc32)cc1	-26.1%	u
COCCn1c(=O)c(-c2ccccc2)nc2cnc(Nc3ccccc3)nc21	-15.0%	-14.5%
CN1CCN(CCCN2c3ccccc3Sc3ccc(C(F)(F)F)cc32)CC1	56.2µM*!	-1.9%
c1ccc2c(Cc3c[nH]c4ccccc34)c[nH]c2c1	u	100µM*
COCC(=O)Nc1cc(C(=O)N2CCC(c3ccccc3)CC2)cc2nc(-c3ccccc3)n(C)c12	u	-1.9%
C#C[C@]1(OC(C)=O)CCC2C3CCC4=CC(=O)CCC4C3CC[C@]21C (some centres undefined)	79.4µM*	16.1%
COc1ccc(-n2c(=O)c(-c3cccs3)nc3cnc(Nc4ccccc4)nc32)cc1	12.1%	u
SMILES	EPAC2 ant val	EPAC1 agonist
CCCCCCC/C=C\CCCCCCCCC(=O)O	28.2µM*	-25.7%
O=C1O[C@@H]2[C@@H](O)[C@H](O)O[C@@H]2[C@H]1O	-15.2%	5.2%
c1cncc(CNc2nc(-c3ccc4c(c3)OCO4)nc3ccccc23)c1	-19.8%	u
O=c1cc(-c2cc(O)c(O)c(O)c2)oc2cc(O)cc(O)c12	u	-39.9%
COc1ccc(/C=C/C(=O)c2ccc(OC)cc2OC)cc1	15.8µM*	14.2%
Cc1noc(C)c1-c1nc(N2CCOCC2)c2ccccc2n1	1.8%	-31.1%
O=C(NC(c1cccnc1)C(F)(F)F)c1cnn(-c2nccc(-c3cccs3)n2)c1C1CC1 (centres undefined)	-16.0%	15.6%
COc1ncc2nc(-c3cccs3)c(=O)n(CCC#N)c2n1	-19.8%	-30.6%
CC1(C)S[C@@H]2[C@H](NC(=O)[C@H](N)c3ccccc3)C(=O)N2[C@H]1C(=O)OCOC(=O)[C@@H]1N2C(=O)C[C@H]2S(=O)(=O)C1(C)C	0.6%	6.2%
COc1cc(-c2cccc(OC)c2OC)cc2c1OCCN(Cc1cn[nH]c1-c1ccc(Cl)cc1)C2	u	3.1%
CN(Cc1ccco1)c1ncnc2ccc(-c3ccoc3)cc12	44.7µM*	-14.2%
O=C(CCN1CCN(CCO)CC1)N1c2ccccc2Sc2ccc(C(F)(F)F)cc21	6.6%	13.3%

From PubChem
